# Measurements reported in the supplement of paper PMC4466140.
# How the values were obtained:
# Assay in all cases: SPOT peptide array binding signal intensity (averaged, normalized) (arbitrary units (background-subtracted, floor 0; scale differs between SH3 domains)); higher = stronger binding of the SH3 domain to the peptide
# AgAbp1 = molecular target: AgAbp1
# Outline: (§1)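 GST-fused SH3 domains, from four yeast species, were produced in E. coli BL21(DE3) and captured on glutathione Sepharose. Membranes of cellulose carrying synthetic 15-mer peptides, in which cysteines had been replaced by serines, were exposed to each domain at 10 μg/ml overnight at 4°C in TBS-based blocking buffer. After anti-GST antibody, an HRP anti-mouse secondary and luminol, spots were imaged and quantified using Genespotter. Binding signal is normalized and background-subtracted spot intensity, averaged over replicates, in arbitrary units that differ between domains.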
# AgBbc1 = molecular target: AgBbc1
# Outline: as §1
# AgBem1-D1 = molecular target: AgBem1-D1
# Outline: as §1
# AgBzz1-D1 = molecular target: AgBzz1-D1
# Outline: as §1
# AgBzz1-D2 = molecular target: AgBzz1-D2
# Outline: as §1
# AgCyk3 = molecular target: AgCyk3
# Outline: as §1
# AgFus1 = molecular target: AgFus1
# Outline: as §1
# AgHof1 = molecular target: AgHof1
# Outline: as §1
# AgHse1 = molecular target: AgHse1
# Outline: as §1
# AgLsb1 = molecular target: AgLsb1
# Outline: as §1
# AgLsb4 = molecular target: AgLsb4
# Outline: as §1
# AgMyo5 = molecular target: AgMyo5
# Outline: as §1
# AgNbp2 = molecular target: AgNbp2
# Outline: as §1
# AgRvs167 = molecular target: AgRvs167
# Outline: as §1
# AgSho1 = molecular target: AgSho1
# Outline: as §1
# AgSla1-D1-D2 = molecular target: AgSla1-D1-D2
# Outline: as §1
# AgSla1-D3 = molecular target: AgSla1-D3
# Outline: as §1
# CaAbp1-D1 = molecular target: CaAbp1-D1
# Outline: as §1
# CaAbp1-D2 = molecular target: CaAbp1-D2
# Outline: as §1
# CaBbc1 = molecular target: CaBbc1
# Outline: as §1
# CaBem1-D1 = molecular target: CaBem1-D1
# Outline: as §1
# CaBzz1-D1 = molecular target: CaBzz1-D1
# Outline: as §1
# CaBzz1-D2 = molecular target: CaBzz1-D2
# Outline: as §1
# CaCyk3 = molecular target: CaCyk3
# Outline: as §1
# CaFus1 = molecular target: CaFus1
# Outline: as §1
# CaHof1 = molecular target: CaHof1
# Outline: as §1
# CaHse1 = molecular target: CaHse1
# Outline: as §1
# CaLsb1 = molecular target: CaLsb1
# Outline: as §1
# CaLsb4 = molecular target: CaLsb4
# Outline: as §1
# CaMyo5 = molecular target: CaMyo5
# Outline: as §1
# CaNbp2 = molecular target: CaNbp2
# Outline: as §1
# CaRvs167 = molecular target: CaRvs167
# Outline: as §1
# CaRvs167-3 = molecular target: CaRvs167-3
# Outline: as §1
# CaSho1 = molecular target: CaSho1
# Outline: as §1
# CaSla1-D1-D2 = molecular target: CaSla1-D1-D2
# Outline: as §1
# CaSla1-D3 = molecular target: CaSla1-D3
# Outline: as §1
# ScAbp1 = molecular target: ScAbp1
# Outline: as §1
# ScBbc1 = molecular target: ScBbc1
# Outline: as §1
# ScBem1-D1 = molecular target: ScBem1-D1
# Outline: as §1
# ScBzz1-D1 = molecular target: ScBzz1-D1
# Outline: as §1
# ScBzz1-D2 = molecular target: ScBzz1-D2
# Outline: as §1
# ScCyk3 = molecular target: ScCyk3
# Outline: as §1
# ScFus1 = molecular target: ScFus1
# Outline: as §1
# ScHof1 = molecular target: ScHof1
# Outline: as §1
# ScHse1 = molecular target: ScHse1
# Outline: as §1
# ScLsb1 = molecular target: ScLsb1
# Outline: as §1
# ScLsb2 = molecular target: ScLsb2
# Outline: as §1
# ScLsb3 = molecular target: ScLsb3
# Outline: as §1
# ScLsb4 = molecular target: ScLsb4
# Outline: as §1
# ScMyo3 = molecular target: ScMyo3
# Outline: as §1
# ScMyo5 = molecular target: ScMyo5
# Outline: as §1
# ScNbp2 = molecular target: ScNbp2
# Outline: as §1
# ScPex13 = molecular target: ScPex13
# Outline: as §1
# ScRvs167 = molecular target: ScRvs167
# Outline: as §1
# ScSho1 = molecular target: ScSho1
# Outline: as §1
# ScSla1-D1-D2 = molecular target: ScSla1-D1-D2
# Outline: as §1
# ScSla1-D3 = molecular target: ScSla1-D3
# Outline: as §1
# SpAbp1-D1 = molecular target: SpAbp1-D1
# Outline: as §1
# SpBbc1 = molecular target: SpBbc1
# Outline: as §1
# SpBzz1-D1 = molecular target: SpBzz1-D1
# Outline: as §1
# SpBzz1-D2 = molecular target: SpBzz1-D2
# Outline: as §1
# SpCyk3 = molecular target: SpCyk3
# Outline: as §1
# SpHof1 = molecular target: SpHof1
# Outline: as §1
# SpHof1-2 = molecular target: SpHof1-2
# Outline: as §1
# SpHof1-3 = molecular target: SpHof1-3
# Outline: as §1
# SpHse1 = molecular target: SpHse1
# Outline: as §1
# SpLsb1 = molecular target: SpLsb1
# Outline: as §1
# SpLsb4 = molecular target: SpLsb4
# Outline: as §1
# SpMyo1 = molecular target: SpMyo1
# Outline: as §1
# SpNbp2 = molecular target: SpNbp2
# Outline: as §1
# SpPex13 = molecular target: SpPex13
# Outline: as §1
# SpRvs167 = molecular target: SpRvs167
# Outline: as §1
# SpSla1-D1-D2 = molecular target: SpSla1-D1-D2
# Outline: as §1
# SpSla1-D3 = molecular target: SpSla1-D3
# Outline: as §1
binder,measurement,setting,value
IRMPSNPALPKKLLN,SPOT peptide array binding signal intensity,AgAbp1,194
same,SPOT peptide array binding signal intensity,AgBbc1,40
same,SPOT peptide array binding signal intensity,AgBem1-D1,431
same,SPOT peptide array binding signal intensity,AgBzz1-D1,10
same,SPOT peptide array binding signal intensity,AgBzz1-D2,10
same,SPOT peptide array binding signal intensity,AgCyk3,1
same,SPOT peptide array binding signal intensity,AgFus1,806
same,SPOT peptide array binding signal intensity,AgHof1,59.5
same,SPOT peptide array binding signal intensity,AgHse1,367
same,SPOT peptide array binding signal intensity,AgLsb1,2.5
same,SPOT peptide array binding signal intensity,AgLsb4,21.5
same,SPOT peptide array binding signal intensity,AgMyo5,1.75
same,SPOT peptide array binding signal intensity,AgNbp2,308
same,SPOT peptide array binding signal intensity,AgRvs167,2.33
same,SPOT peptide array binding signal intensity,AgSho1,852
same,SPOT peptide array binding signal intensity,AgSla1-D1-D2,16
same,SPOT peptide array binding signal intensity,AgSla1-D3,7.5
same,SPOT peptide array binding signal intensity,CaAbp1-D1,616
same,SPOT peptide array binding signal intensity,CaAbp1-D2,1080
same,SPOT peptide array binding signal intensity,CaBbc1,126
same,SPOT peptide array binding signal intensity,CaBem1-D1,444
same,SPOT peptide array binding signal intensity,CaBzz1-D1,314
same,SPOT peptide array binding signal intensity,CaBzz1-D2,247
same,SPOT peptide array binding signal intensity,CaCyk3,15
same,SPOT peptide array binding signal intensity,CaFus1,1400
same,SPOT peptide array binding signal intensity,CaHof1,≤ 0
same,SPOT peptide array binding signal intensity,CaHse1,504
same,SPOT peptide array binding signal intensity,CaLsb1,15.5
same,SPOT peptide array binding signal intensity,CaLsb4,692
same,SPOT peptide array binding signal intensity,CaMyo5,97.5
same,SPOT peptide array binding signal intensity,CaNbp2,1060
same,SPOT peptide array binding signal intensity,CaRvs167,65.7
same,SPOT peptide array binding signal intensity,CaRvs167-3,3.5
same,SPOT peptide array binding signal intensity,CaSho1,2070
same,SPOT peptide array binding signal intensity,CaSla1-D1-D2,476
same,SPOT peptide array binding signal intensity,CaSla1-D3,424
same,SPOT peptide array binding signal intensity,ScAbp1,104
same,SPOT peptide array binding signal intensity,ScBbc1,9.5
same,SPOT peptide array binding signal intensity,ScBem1-D1,2
same,SPOT peptide array binding signal intensity,ScBzz1-D1,17
same,SPOT peptide array binding signal intensity,ScBzz1-D2,29
same,SPOT peptide array binding signal intensity,ScCyk3,6
same,SPOT peptide array binding signal intensity,ScFus1,805
same,SPOT peptide array binding signal intensity,ScHof1,5.5
same,SPOT peptide array binding signal intensity,ScHse1,89.5
same,SPOT peptide array binding signal intensity,ScLsb1,102
same,SPOT peptide array binding signal intensity,ScLsb2,≤ 0
same,SPOT peptide array binding signal intensity,ScLsb3,769
same,SPOT peptide array binding signal intensity,ScLsb4,296
same,SPOT peptide array binding signal intensity,ScMyo3,35.2
same,SPOT peptide array binding signal intensity,ScMyo5,2
same,SPOT peptide array binding signal intensity,ScNbp2,509
same,SPOT peptide array binding signal intensity,ScPex13,195
same,SPOT peptide array binding signal intensity,ScRvs167,32.5
same,SPOT peptide array binding signal intensity,ScSho1,1060
same,SPOT peptide array binding signal intensity,ScSla1-D1-D2,544
same,SPOT peptide array binding signal intensity,ScSla1-D3,277
same,SPOT peptide array binding signal intensity,SpAbp1-D1,268
same,SPOT peptide array binding signal intensity,SpBbc1,5
same,SPOT peptide array binding signal intensity,SpBzz1-D1,700
same,SPOT peptide array binding signal intensity,SpBzz1-D2,41
same,SPOT peptide array binding signal intensity,SpCyk3,4
same,SPOT peptide array binding signal intensity,SpHof1,53.2
same,SPOT peptide array binding signal intensity,SpHof1-2,30
same,SPOT peptide array binding signal intensity,SpHof1-3,22.8
same,SPOT peptide array binding signal intensity,SpHse1,294
same,SPOT peptide array binding signal intensity,SpLsb1,16.8
same,SPOT peptide array binding signal intensity,SpLsb4,1170
same,SPOT peptide array binding signal intensity,SpMyo1,67.5
same,SPOT peptide array binding signal intensity,SpNbp2,241
same,SPOT peptide array binding signal intensity,SpPex13,136
same,SPOT peptide array binding signal intensity,SpRvs167,107
same,SPOT peptide array binding signal intensity,SpSla1-D1-D2,17.5
same,SPOT peptide array binding signal intensity,SpSla1-D3,477
RRGPAPPPPPRASRP,SPOT peptide array binding signal intensity,AgAbp1,181
same,SPOT peptide array binding signal intensity,AgBbc1,646
same,SPOT peptide array binding signal intensity,AgBem1-D1,410
same,SPOT peptide array binding signal intensity,AgBzz1-D1,582
same,SPOT peptide array binding signal intensity,AgBzz1-D2,164
same,SPOT peptide array binding signal intensity,AgCyk3,2
same,SPOT peptide array binding signal intensity,AgFus1,23
same,SPOT peptide array binding signal intensity,AgHof1,63.8
same,SPOT peptide array binding signal intensity,AgHse1,32.5
same,SPOT peptide array binding signal intensity,AgLsb1,80.2
same,SPOT peptide array binding signal intensity,AgLsb4,485
same,SPOT peptide array binding signal intensity,AgMyo5,89
same,SPOT peptide array binding signal intensity,AgNbp2,205
same,SPOT peptide array binding signal intensity,AgRvs167,339
same,SPOT peptide array binding signal intensity,AgSho1,13
same,SPOT peptide array binding signal intensity,AgSla1-D1-D2,21
same,SPOT peptide array binding signal intensity,AgSla1-D3,14
same,SPOT peptide array binding signal intensity,CaAbp1-D1,1290
same,SPOT peptide array binding signal intensity,CaAbp1-D2,281
same,SPOT peptide array binding signal intensity,CaBbc1,1160
same,SPOT peptide array binding signal intensity,CaBem1-D1,1890
same,SPOT peptide array binding signal intensity,CaBzz1-D1,3450
same,SPOT peptide array binding signal intensity,CaBzz1-D2,2600
same,SPOT peptide array binding signal intensity,CaCyk3,216
same,SPOT peptide array binding signal intensity,CaFus1,124
same,SPOT peptide array binding signal intensity,CaHof1,6.5
same,SPOT peptide array binding signal intensity,CaHse1,6.75
same,SPOT peptide array binding signal intensity,CaLsb1,0.75
same,SPOT peptide array binding signal intensity,CaLsb4,1000
same,SPOT peptide array binding signal intensity,CaMyo5,9
RSLRKRPTSPSISGS,SPOT peptide array binding signal intensity,SpBzz1-D2,0.75
same,SPOT peptide array binding signal intensity,SpCyk3,13.5
same,SPOT peptide array binding signal intensity,SpHof1,428
same,SPOT peptide array binding signal intensity,SpHof1-2,43.8
same,SPOT peptide array binding signal intensity,SpHof1-3,730
same,SPOT peptide array binding signal intensity,SpHse1,621
same,SPOT peptide array binding signal intensity,SpLsb1,17.8
same,SPOT peptide array binding signal intensity,SpLsb4,776
same,SPOT peptide array binding signal intensity,SpMyo1,9
same,SPOT peptide array binding signal intensity,SpNbp2,2180
same,SPOT peptide array binding signal intensity,SpPex13,7
same,SPOT peptide array binding signal intensity,SpRvs167,10.8
same,SPOT peptide array binding signal intensity,SpSla1-D1-D2,5
same,SPOT peptide array binding signal intensity,SpSla1-D3,8
